Source: PubChem
The entries come from a sample that favours hits as a whole.
Pf Dd2 growth – qHTS Primary assay for Inhibitors of Plasmodium falciparum Dd2 growth in vitro; P. falciparum Dd2 growth, SYBR Green, 72 h; Potency, µM (top dose mostly 28.9 µM), for inactives: at the top dose activity, negative = inhibition, usual class: inhibitors; hit rate 4.3% among 120,000; AID 1347417, 2020; active means well fitted inhibition curve with a large enough effect;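 further: plate controls were DMSO vehicle for no effect and reference drug for full effect; nearly all actives have a fitted effect of over 65% in size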
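Infected erythrocytes (Dd2, 0.3% parasitemia, 2.5% hematocrit final) are added to compound in RPMI-1640/Albumax II medium, grown 72 h at 37C in low oxygen, then lysed with saponin/Triton-X containing SYBR Green and read by fluorescence.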
* hit, by the source's call; i = inactive; [ ] = another dose, or the depositor's remark. Potency means the concentration at half of the fitted maximal effect.

SMILES	Pf Dd2 growth
CNCC(=O)N1CCC(n2nccc2NC(=O)Nc2ccccc2C)CC1	-6%
CC1Oc2ccc(NC(=O)c3ccccc3F)cc2CN(Cc2ccccc2F)C1=O (stereo not drawn)	i
Cc1cc(C)n(CC(=O)NCC(=O)N2CCCCCCNC(=O)CC2c2ccccc2)n1 (stereo not drawn)	-2%
COCC(=O)N(C1CCOCC1)C1CCN(C(=O)Cc2ccc(C)cc2)CC1	-5%
Cc1nc(CN2C[C@H](C(=O)NCc3cccc(F)c3)C[C@@H]2c2ccc(F)cc2)cs1	14µM*
COc1ccc(N2CCN(C(=O)c3cn(CC(C)C)c(=O)c4c3c3ccccc3n4C)CC2)cc1	10µM*
CC(C)NC(=O)N1CCC2(CC1)CN(Cc1ccncc1)Cc1ccccc1O2	2%
Cc1ccc(NC(=O)CSc2nc3ccc(NC(=O)c4ccco4)cc3s2)c(C)c1	-8%
CCOc1ccc(NC(=O)c2cnc(Nc3ccccc3OC)c3ccccc23)cc1	i
Cn1cccc1CN1CC2(C1)NC(=O)c1ccccc1O2	i
COc1ccccc1OCCNC(=O)C1Cn2cccc2C(=O)N1Cc1cccnc1 (stereo not drawn)	5.6µM*
Cn1c(C(=O)N2CC[C@@](C)(O)[C@@H](O)C2)ccc1-c1ccccc1	9%
CC(=O)N1CCC2(CC1)C(=NC1CCCC1)NC(=O)N2c1cc(F)cc(F)c1	-9%
O=C1NCCCCCCN(Cc2ccncc2)[C@@H]2CN(Cc3ccccn3)CC[C@@H]12	i
O=C(Cn1nc2n(c1=O)CCCCC2)Nc1ccccc1C(F)(F)F	37%
Cc1ccc(NC(=O)C2Cn3cccc3C(=O)N2C)cc1 (stereo not drawn)	i
COc1ccccc1CC(=O)NCCn1cccc1-c1nc(-c2ccccc2)no1	8.9µM*
O=C(c1ccc2c(c1)CCN2S(=O)(=O)c1ccccc1)N1CCN(c2ccccc2F)CC1	45%
CN(C)C(=O)N1CCC(c2nc(C3CCOC3)no2)CC1 (stereo not drawn)	8%
CS(=O)(=O)c1ccc(-c2cnc([C@@H]3COCCN3Cc3ccccc3O)[nH]2)cc1	i
CC1(c2ccccc2)N(Cc2ccccc2C#N)C(=O)OC12CCN(c1ccncc1)CC2 (stereo not drawn)	11µM*
CCN(CC)c1cc(CCC(=O)N(C)CCc2ccncc2)ccn1	-14%
Cc1ccc(Cl)cc1N1CCN(C(=O)c2cnn(-c3ccc(Cl)cc3)c2C2CCNCC2)CC1	10µM*
CCOc1ccc(Nc2c(S(=O)(=O)c3ccc(C)cc3)cnc3ccc(OC)cc23)cc1	i
O=C(c1ccco1)N1C[C@@H](CO)[C@H](c2ccncc2)C1	9%
SMILES	Pf Dd2 growth
Cc1ncsc1CN1CCc2nc(N3CCN(C)CC3)[nH]c(=O)c2CC1	i[5.79 µM]
CCN1CCC(c2nc3ccc(F)cc3c(=O)[nH]2)CC1	0%[44.1 µM]
CN(C)C(=O)c1ccc(-c2ccc(N3CCCCCC3)nc2)cc1	i
CCOc1ccc(-c2cn3c(n2)sc2cc(C(=O)NCCCN4CCCCCC4)ccc23)cc1	2.2µM*
COc1ccccc1C(=O)N1CCC(Cc2n[nH]c(C)n2)CC1	11%
O=C(CCCn1c(=O)[nH]c2ccc(Br)cc2c1=O)N1CCN(c2cccc(Cl)c2)CC1	i
CCN(CC)CC(C)CNC(=O)c1cc(-c2ccc(Br)s2)nc2ccccc12 (stereo not drawn)	11µM*
CCOc1cc(=O)n2c(c1C(=O)NCc1ccccc1F)CCCCC2	i
OCC1(CCCc2ccccc2)CCN(Cc2ccc(-n3cccn3)cc2)CC1	4.5µM*
CCn1c(CN2CCCCC2)nc2cc(NC(=O)c3cccc([N+](=O)[O-])c3)ccc21	3.5µM*
Cn1c(C(=O)NCc2ccoc2)nc2nc(-c3ccccc3)c(Cl)cc21	-5%[44.1 µM]
CN(Cc1cccc(C(F)(F)F)c1)C(=O)C(C)(C)C	-1%[44.1 µM]
COc1ccc(N2CC(C(=O)N3CCN(c4ncccn4)CC3)NC2=O)cc1 (stereo not drawn)	-23%
c1ccc(C2=NOC3(CCN(CC4CC4)CC3)C2)cc1	-28%[44.1 µM]
COCCN1CCCCC(CC(=O)Nc2ccc(C)cc2)C1=O (stereo not drawn)	-12%
CC(C)Oc1ccccc1CN1CCC2(CC1)CC(O)CCO2 (stereo not drawn)	5µM*
COc1ccc(-c2cc3c(ccn3C)c(C(=O)NCc3c(C)cc(C)[nH]c3=O)n2)cc1	-26%[44.1 µM]
CCCN1C(=O)c2[nH]nc(-c3ccc(F)cc3)c2C1c1ccccn1 (stereo not drawn)	-15%
CCNC(=O)c1n[nH]c2c1CN(C(=O)c1cc(F)cc(F)c1)CC2	3%
COc1cccc(C(=O)Nc2nc3nc(-c4ccccc4)cc(=O)n3[nH]2)c1	21%
O=C1CC(c2ccccc2)N(C(=O)C2CC2)CCCN(C(=O)c2ccncc2)CCN1 (stereo not drawn)	18%
CCOCC(=O)N1CCC(Cc2ccc(C(=O)N(C)C)cc2)CC1	-15%
COc1cc(F)ccc1-c1ccc2ncn(C3CC3)c(=O)c2n1	-18%[44.1 µM]
CCN1CCCN(C(=O)c2ccco2)CC12CCOCC2	11%
